From ChEMBL document CHEMBL4513146, “CO-ADD screening of Karazin Kharkiv National University (Ukraine) compounds”
Measured potencies and affinities stand elsewhere.

system: Staphylococcus aureus; conditions: Concentration 32 ug.mL-1;; ASSAY_TEST Inhibition of Bacterial Growth; detection method Absorption (OD600); MEDIA CAMHB; plate type 384well; NBS; CORNING #3640; time 18 hr

SMILES	Inhibition
CCCCOc1ccc(-c2cc3c4nnc(SCC(=O)NCc5ccccc5)n4ccn3n2)cc1	-2.73%
Cc1ccc(NC(=O)Cn2c(=O)c3nnc(C)n3c3ccccc32)cc1C	17.12%
COc1ccc(-c2nc(CSc3nc4ccccc4n4c(C(C)C)nnc34)c(C)o2)cc1OC	-10.5%
CCOc1ccc(-n2ccn3c(SCC(=O)Nc4cc(F)ccc4F)nnc3c2=O)cc1	-3.91%
Cc1cc(C)c(NC(=O)Cn2nc3ccc(-c4ccc(C)c(C)c4)nn3c2=O)c(C)c1	-8.09%
COc1cccc(CN(c2ccc(F)cc2)S(=O)(=O)c2ccc3nnc(C)n3c2)c1	-1.25%
O=S(=O)(c1ccc2nncn2c1)N(Cc1cc(F)cc(F)c1)c1ccc(F)c(F)c1	8.61%
CCCCN(C)c1ccc2nnc(CCc3nc(-c4cc(OC)cc(OC)c4)no3)n2n1	-6.16%
COc1ccc(CNC(=O)CSc2nnc3c4cc(-c5ccc(C)cc5)nn4ccn23)cc1OC	5.65%
Cc1ccccc1N1CCN(c2nccn3c(=O)n(CC(=O)Nc4cccc(C(C)C)c4)nc23)CC1	14.78%
CCOC(=O)c1ccc(NC(=O)Cn2nc3c(SCc4ccc(Cl)cc4)nccn3c2=O)cc1	-2.95%
Cc1cc2nn(CC(=O)Nc3ccc(Cl)cc3)c(=O)n2c(Nc2ccc(F)c(C)c2)n1	4.83%
Cc1ccc(Oc2nc3ccccc3n3c(=O)n(CC(=O)Nc4ccc5c(c4)OCO5)nc23)cc1	1.4%
CCc1nnc2c(S(=O)(=O)N(Cc3ccc(C)cc3)c3ccc(C(C)C)cc3)cccn12	16.04%
CCc1ccc(NC(=O)Cn2c(=O)c3nnc(C(C)C)n3c3ccccc32)cc1	6.08%
Cc1cc2nn(CC(=O)Nc3cc(F)cc(F)c3)c(=O)n2c(Nc2ccccc2C)n1	5.53%
CCCCOc1ccc(-c2cc3c4nnc(SCC(=O)N(CC)c5ccccc5)n4ccn3n2)cc1	7.98%
Cc1c(Cl)cccc1NC(=O)CSc1nc2ccccc2n2c(C)nnc12	7.92%
Cc1nnc2c(=O)n(CC(=O)Nc3cccc(F)c3)c3ccccc3n12	14.13%
CC(=O)c1ccc(N2CCN(C(=O)CCc3nnc4c5cc(-c6ccccc6)nn5ccn34)CC2)cc1	11.68%

SMILES	Inhibition
COc1ccc(NC(=O)C(C)Sc2nnc3c(=O)n(-c4cccc(OC)c4)ccn23)cc1 (stereo not given)	6.45%
CCc1nnc2c(SCC(=O)Nc3cc(Cl)ccc3C)nc3ccccc3n12	13.83%
Cc1cc(C)c(C(=O)CSc2nnc3c(=O)n(-c4ccc(F)c(F)c4)ccn23)cc1C	17%
Cc1ccc(C)c(NC(=O)Cn2nc3c4cc(-c5ccc(C)c(C)c5)nn4ccn3c2=O)c1	4.52%
CCCn1c(=O)c2sccc2n2c(=O)n(CC(=O)c3ccccc3)nc12	3.8%
Cc1ccc(C)c(NC(=O)Cn2nc3c(Sc4ccccc4)nccn3c2=O)c1	6.23%
COc1ccc(-c2cc3c4nnc(SCC(=O)NCc5ccc(C)cc5)n4ccn3n2)cc1	-10.11%
Cc1ccc(Sc2nccn3c(=O)n(CC(=O)N4CCN(c5ccccc5)CC4)nc23)c(C)c1	-10.57%
O=C(CSc1nnc2c(=O)n(-c3ccccc3)ccn12)Nc1ccc2c(c1)OCCO2	8.84%
Cc1cc2nn(CC(=O)Nc3cc(F)ccc3F)c(=O)n2c(Nc2ccc(C)c(F)c2)n1	0.88%
O=C(Cn1nc2c(Sc3ccccc3)nccn2c1=O)Nc1ccc2c(c1)OCO2	-26.09%
COc1ccc(CN(c2ccc(F)c(F)c2)S(=O)(=O)c2ccc3nncn3c2)cc1	-0.97%
O=c1c2nn(Cc3cccc(Cl)c3)c(=O)n2ccn1-c1ccccc1	0.94%
CC(=O)Nc1ccc(NC(=O)CSc2nc3ccccc3n3cnnc23)cc1	-1.2%
COc1ccc(Cl)cc1NC(=O)Cn1nc2c(Sc3ccc(C)cc3C)nccn2c1=O	-3.15%
CCCNC(=O)Cn1nc2nc(Nc3ccc(F)cc3)ccn2c1=O	8.25%
CC(C)c1nnc2c(SCC(=O)Nc3ccc4c(c3)OCO4)nc3ccccc3n12	-0.91%
Cc1ccc(C(=O)C(C)Sc2nnc3c(=O)n(-c4ccc(F)c(F)c4)ccn23)cc1C (stereo not given)	19.73%
O=c1c2nnc(SCc3ccccc3Cl)n2ccn1-c1ccc(F)cc1	8.27%
Cc1ccc(Sc2nccn3c(=O)n(CC(=O)N4CCN(c5ccccc5F)CC4)nc23)c(C)c1	2.97%

system: Escherichia coli; conditions: Concentration 32 ug.mL-1;; ASSAY_TEST Inhibition of Bacterial Growth; detection method Absorption (OD600); MEDIA CAMHB; plate type 384well; NBS; CORNING #3640; time 18 hr

SMILES	Inhibition
CCCCOc1ccc(-c2cc3c4nnc(SCC(=O)NCc5ccccc5)n4ccn3n2)cc1	-6.82%
Cc1ccc(NC(=O)Cn2c(=O)c3nnc(C)n3c3ccccc32)cc1C	0.02%
COc1ccc(-c2nc(CSc3nc4ccccc4n4c(C(C)C)nnc34)c(C)o2)cc1OC	0.54%
CCOc1ccc(-n2ccn3c(SCC(=O)Nc4cc(F)ccc4F)nnc3c2=O)cc1	1.2%
Cc1cc(C)c(NC(=O)Cn2nc3ccc(-c4ccc(C)c(C)c4)nn3c2=O)c(C)c1	-15.6%
COc1cccc(CN(c2ccc(F)cc2)S(=O)(=O)c2ccc3nnc(C)n3c2)c1	-6.02%
O=S(=O)(c1ccc2nncn2c1)N(Cc1cc(F)cc(F)c1)c1ccc(F)c(F)c1	-4.86%
CCCCN(C)c1ccc2nnc(CCc3nc(-c4cc(OC)cc(OC)c4)no3)n2n1	-4.97%
COc1ccc(CNC(=O)CSc2nnc3c4cc(-c5ccc(C)cc5)nn4ccn23)cc1OC	-0.16%
Cc1ccccc1N1CCN(c2nccn3c(=O)n(CC(=O)Nc4cccc(C(C)C)c4)nc23)CC1	-9.47%
CCOC(=O)c1ccc(NC(=O)Cn2nc3c(SCc4ccc(Cl)cc4)nccn3c2=O)cc1	-14.83%
Cc1cc2nn(CC(=O)Nc3ccc(Cl)cc3)c(=O)n2c(Nc2ccc(F)c(C)c2)n1	-2.12%
Cc1ccc(Oc2nc3ccccc3n3c(=O)n(CC(=O)Nc4ccc5c(c4)OCO5)nc23)cc1	-7.69%
CCc1nnc2c(S(=O)(=O)N(Cc3ccc(C)cc3)c3ccc(C(C)C)cc3)cccn12	-0.02%
CCc1ccc(NC(=O)Cn2c(=O)c3nnc(C(C)C)n3c3ccccc32)cc1	6.05%
Cc1cc2nn(CC(=O)Nc3cc(F)cc(F)c3)c(=O)n2c(Nc2ccccc2C)n1	-3.12%
CCCCOc1ccc(-c2cc3c4nnc(SCC(=O)N(CC)c5ccccc5)n4ccn3n2)cc1	-2.57%
Cc1c(Cl)cccc1NC(=O)CSc1nc2ccccc2n2c(C)nnc12	3.58%
Cc1nnc2c(=O)n(CC(=O)Nc3cccc(F)c3)c3ccccc3n12	2.22%
CC(=O)c1ccc(N2CCN(C(=O)CCc3nnc4c5cc(-c6ccccc6)nn5ccn34)CC2)cc1	2.66%

SMILES	Inhibition
COc1ccc(NC(=O)C(C)Sc2nnc3c(=O)n(-c4cccc(OC)c4)ccn23)cc1 (stereo not given)	-9.09%
CCc1nnc2c(SCC(=O)Nc3cc(Cl)ccc3C)nc3ccccc3n12	-0.41%
Cc1cc(C)c(C(=O)CSc2nnc3c(=O)n(-c4ccc(F)c(F)c4)ccn23)cc1C	-3.21%
Cc1ccc(C)c(NC(=O)Cn2nc3c4cc(-c5ccc(C)c(C)c5)nn4ccn3c2=O)c1	-6.72%
CCCn1c(=O)c2sccc2n2c(=O)n(CC(=O)c3ccccc3)nc12	2.71%
Cc1ccc(C)c(NC(=O)Cn2nc3c(Sc4ccccc4)nccn3c2=O)c1	-5.56%
COc1ccc(-c2cc3c4nnc(SCC(=O)NCc5ccc(C)cc5)n4ccn3n2)cc1	0.51%
Cc1ccc(Sc2nccn3c(=O)n(CC(=O)N4CCN(c5ccccc5)CC4)nc23)c(C)c1	-12.78%
O=C(CSc1nnc2c(=O)n(-c3ccccc3)ccn12)Nc1ccc2c(c1)OCCO2	-1.03%
Cc1cc2nn(CC(=O)Nc3cc(F)ccc3F)c(=O)n2c(Nc2ccc(C)c(F)c2)n1	-8.4%
O=C(Cn1nc2c(Sc3ccccc3)nccn2c1=O)Nc1ccc2c(c1)OCO2	0.44%
COc1ccc(CN(c2ccc(F)c(F)c2)S(=O)(=O)c2ccc3nncn3c2)cc1	-4.01%
O=c1c2nn(Cc3cccc(Cl)c3)c(=O)n2ccn1-c1ccccc1	-5.32%
CC(=O)Nc1ccc(NC(=O)CSc2nc3ccccc3n3cnnc23)cc1	2.28%
COc1ccc(Cl)cc1NC(=O)Cn1nc2c(Sc3ccc(C)cc3C)nccn2c1=O	-8.38%
CCCNC(=O)Cn1nc2nc(Nc3ccc(F)cc3)ccn2c1=O	-13.63%
CC(C)c1nnc2c(SCC(=O)Nc3ccc4c(c3)OCO4)nc3ccccc3n12	-6.38%
Cc1ccc(C(=O)C(C)Sc2nnc3c(=O)n(-c4ccc(F)c(F)c4)ccn23)cc1C (stereo not given)	1.41%
O=c1c2nnc(SCc3ccccc3Cl)n2ccn1-c1ccc(F)cc1	-4.39%
Cc1ccc(Sc2nccn3c(=O)n(CC(=O)N4CCN(c5ccccc5F)CC4)nc23)c(C)c1	-4.29%
